Laboratory results reported in paper PMC5540273 (PLoS ONE, 2017).

Tests used:
Conditions in all cases: concentration: 1 μM, replicates: in singlicate; n = 1
PIP5K2C = test system: T1, PIP5K2C
T1 construct: gene PIP4K2C

PKAC-alpha = test system: T2, PKAC-alpha
T2 construct: gene PRKACA

PKAC-beta = test system: T3, PKAC-beta
T3 construct: gene PRKACB

PKMYT1 = test system: PKMYT1
PKN1 = test system: PKN1
PKN2 = test system: PKN2
PLK1 = test system: PLK1
PLK2 = test system: PLK2
PLK3 = test system: PLK3
PLK4 = test system: PLK4
PRKCD = test system: PRKCD
PRKCE = test system: PRKCE
PRKCH = test system: PRKCH
PRKCI = test system: PRKCI
PRKCQ = test system: PRKCQ
PRKD1 = test system: PRKD1
PRKD2 = test system: PRKD2
PRKD3 = test system: PRKD3
PRKG1 = test system: PRKG1
PRKG2 = test system: PRKG2
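Note: KINOMEscan kinase panel screen.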

Structure (SMILES)	%Inh (PIP5K2C)	%Inh (PKAC-alpha)	%Inh (PKAC-beta)	%Inh (PKMYT1)	%Inh (PKN1)	%Inh (PKN2)	%Inh (PLK1)	%Inh (PLK2)	%Inh (PLK3)	%Inh (PLK4)	%Inh (PRKCD)	%Inh (PRKCE)	%Inh (PRKCH)	%Inh (PRKCI)	%Inh (PRKCQ)	%Inh (PRKD1)	%Inh (PRKD2)	%Inh (PRKD3)	%Inh (PRKG1)	%Inh (PRKG2)
Cl.c1ccc(Cn2ccc3cc(Nc4ncnc5ccccc45)ccc32)cc1 [GW275568]	25%	18%	0%	0%	26%	0%	4%	0%	0%	5%	0%	8%	0%	31%	11%	0%	18%	13%	0%	28%
Nc1nc(-c2ccccn2)c(-c2ccnc3ccccc23)s1 [GW548057]	57%	0%	4%	0%	0%	9%	0%	0%	0%	14%	0%	26%	9%	26%	3%	36%	25%	15%	17%	9%
COc1ccc(NC(=O)c2ccc(-c3cc(-c4nnc(C)o4)ccc3C)cc2)cc1 [GW595885]	4%	0%	13%	0%	0%	0%	0%	0%	0%	0%	0%	4%	8%	0%	9%	2%	0%	0%	4%	0%
Cl.Cn1ccc(-c2cccc(Nc3ccnc4cc(-c5nccs5)ccc34)c2)n1 [GW525701]	50%	0%	0%	0%	0%	0%	0%	0%	0%	5%	0%	10%	14%	0%	0%	0%	0%	14%	22%	0%
Cn1cc(-c2ccc3c(c2)CCN3C(=O)Cc2cccc(C(F)(F)F)c2)c2c(N)ncnc21 [GSK2606414]	0%	4%	6%	5%	37%	0%	0%	0%	0%	15%	1%	0%	23%	15%	0%	0%	0%	42%	19%	0%
OCCOCCn1ccc2ncnc(Nc3ccc(Oc4cccc(Cl)c4)c(Cl)c3)c21	30%	0%	0%	0%	13%	0%	0%	0%	0%	0%	28%	2%	0%	0%	0%	0%	0%	0%	4%	0%
NC(=O)c1sc(-n2cnc3ccccc32)cc1OCc1ccccc1F [GSK1024306]	8%	21%	2%	0%	60%	0%	99.8%	99%	98.8%	0%	0%	12%	17%	0%	0%	0%	7%	0%	12%	0%
O=C(Nc1ccccc1F)NC1CCN(c2ccnc(Nc3ccc(F)cc3)n2)C1 (stereo not drawn) [GSK1379722]	18%	0%	0%	4%	0%	0%	0%	0%	0%	0%	0%	13%	30%	10%	23%	0%	0%	0%	0%	0%
O=C(c1ccc(-c2cc(-c3c[nH]nc3-c3ccccn3)ccn2)cc1)N1CCCC1 [GW792479]	97%	0%	22%	0%	0%	0%	0%	0%	12%	0%	12%	0%	0%	100%	0%	0%	0%	0%	13%	0%
Nc1nc(-c2cccnc2)c(-c2ccnc3ccccc23)s1 [GW684083]	51%	0%	0%	0%	0%	0%	0%	0%	0%	0%	0%	0%	31%	21%	4%	24%	34%	0%	0%	0%
Clc1cc(Nc2ncnc3cc[nH]c23)ccc1OCc1ccccn1	8%	23%	0%	0%	23%	0%	2%	23%	25%	34%	13%	8%	0%	9%	34%	0%	3%	0%	10%	22%
Cc1cccc(-c2nc(Nc3ccc4[nH]nnc4c3)c3ccccc3n2)n1 [GW867587]	0%	0%	0%	0%	0%	0%	0%	0%	0%	0%	0%	7%	0%	0%	0%	94.2%	98.1%	66%	0%	0%
Cc1ccc(O)cc1Nc1cc(C(F)(F)F)nc2ccc(-c3ccncc3)cc12 [GW630823]	0%	10%	0%	9%	0%	0%	0%	1%	0%	0%	0%	0%	0%	0%	0%	3%	0%	29%	7%	0%
CC(C)(C)OC(=O)NC1CCCN(c2cc(-c3ccc4c(N)n[nH]c4c3)nc(N)n2)C1 (stereo not drawn) [GSK2286096]	0%	0%	0%	0%	0%	0%	16%	0%	0%	10%	0%	12%	0%	0%	0%	0%	15%	0%	0%	70%
Nc1nccc2scc(-c3ccc4c(c3)CCN4C(=O)Cc3cc(F)ccc3F)c12 [GSK2587663]	13%	0%	12%	1%	0%	0%	0%	0%	0%	0%	0%	0%	16%	1%	24%	0%	18%	16%	9%	2%
CN1c2ccc(-c3ccc(C(=O)NCCO)cc3)cc2-c2[nH]ncc2S1(=O)=O	76%	33%	55%	16%	0%	30%	21%	17%	0%	25%	26%	12%	8%	0%	1%	0%	34%	0%	61%	9%
Cn1ccc2ncnc(Nc3ccc(Oc4cccc(Cl)c4)c(Cl)c3)c21	22%	4%	0%	0%	0%	0%	0%	30%	24%	26%	30%	13%	3%	0%	60%	0%	30%	0%	0%	0%
O=C(CCO)NCCn1ccc2ncnc(Nc3ccc(Oc4cccc(C(F)(F)F)c4)c(Cl)c3)c21	26%	0%	12%	10%	0%	1%	0%	0%	0%	0%	0%	6%	0%	0%	0%	0%	5%	0%	13%	0%
O=C(Nc1n[nH]c2nc(-c3ccco3)c(Br)cc12)c1ccc(CN2CCCC2)cc1.O=C(O)[C@H](O)[C@@H](O)C(=O)O [SB-742352]	0%	0%	0%	0%	0%	21%	0%	0%	0%	3%	0%	2%	17%	0%	0%	0%	30%	0%	0%	0%
Fc1cccc(COc2ccc(Nc3ncnc4nn5ccccc5c34)cc2Cl)c1 [GW689066]	32%	0%	8%	0%	0%	0%	0%	0%	0%	0%	0%	0%	0%	25%	7%	0%	0%	0%	0%	0%
COc1cc2c(Nc3cccc(NC(=O)c4ccccc4)c3)ncnc2cc1OCCCN1CCOCC1 [GSK223810]	0%	100%	0%	7%	8%	0%	0%	3%	0%	17%	18%	13%	10%	8%	22%	2%	4%	5%	8%	0%
